Results on 14 compounds are retold here after ChEMBL document CHEMBL4513146, “CO-ADD screening of Karazin Kharkiv National University (Ukraine) compounds”.

Broadly, the Inhibition is the drop in the measured response relative to a control, in per cent.

Potency and affinity values are given separately.

The test system of this assay is Staphylococcus aureus. As to conditions: Concentration 32 ug.mL-1;; ASSAY_TEST Inhibition of Bacterial Growth; detection method Absorption (OD600); MEDIA CAMHB; plate type 384well; NBS; CORNING #3640; time 18 hr.
On to `O=C(Cn1nc2ccc(-c3ccccc3)nn2c1=O)N1CCN(c2ccc(F)cc2)CC1`, for which the Inhibition worked out at 10.02%. Consider `Cc1ccc(-n2ccn3c(SCC(=O)Nc4ccc5c(c4)OCCO5)nnc3c2=O)cc1C`, for which the Inhibition is reported as 6.11%. For `CCc1nnc2c(S(=O)(=O)N(Cc3cc(F)cc(F)c3)c3ccc(C)cc3)cccn12` the value was 10.46%. For `Cc1[nH]c2ccccc2c1C(=O)CSc1nnc2c(=O)n(-c3ccc(F)c(F)c3)ccn12` the value was 13.1%.

In the case of `CCOc1ccccc1NC(=O)Cn1c(=O)c2nnc(C(C)C)n2c2ccccc21`, the Inhibition is listed as 15.38%.

As to `Cc1ccc(N(Cc2ccccc2)S(=O)(=O)c2ccc3nncn3c2)cc1F`, the Inhibition is -5.44%. For `CSc1ccc(CNC(=O)Cn2nc3c(Oc4cccc(C)c4C)nccn3c2=O)cc1` the value was 11.62%. In the case of `Cc1ccc(NC(=O)Cn2nc3c(Sc4ccccc4)nccn3c2=O)c(Br)c1`, the Inhibition is reported as -10.94%. Regarding `CCC(C)NC(=O)Cn1nc2ccc(SCc3ccc(Cl)cc3)nn2c1=O` (centres undefined), the Inhibition is reported as 7.31%.

For the compound `COc1ccc(NC(=O)Cn2c(=O)c3nnc(C)n3c3ccccc32)cc1Cl`, the Inhibition turned out to be 14.24%. As for `CCc1ccccc1NC(=O)Cn1nc2n(C)c(=O)c3c(c(-c4ccccc4)cn3C)n2c1=O`, the Inhibition is 6.44%. For `COc1ccc(NC(=O)Cn2c(=O)c3nnc(C(C)C)n3c3ccccc32)cc1Cl` the value was 10.36%. In the case of `O=c1c2nn(Cc3ccc([N+](=O)[O-])cc3)c(=O)n2ccn1-c1ccccc1` it was 12.75%.

Take `Cc1nnc2c(=O)n(CC(=O)Nc3ccc(Br)cc3)c3ccccc3n12`: the Inhibition is -6.47%.
